Measurements reported in PubChem BioAssay.
The source made the active and inactive calls.

What was measured:
[1] = binders of probe aFSTL3 on microarray, primary screen, stem cell growth factor project, biochemical, small-molecule microarray, fluorescence 635/667 (AID 1064); settings: higher = more signal;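 also: measures binding of the biotinylated anti-FSTL3 antibody to printed compounds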
[2] = binders from COS7 lysate, DM2A8 probe, primary screen, torsin A project, cell lysate, small-molecule microarray, fluorescence 635/667 (AID 1065); settings: higher = more signal, COS7 lysate expressing mutant human TOR1A
[3] = binders of probe aFGF2 on microarray, primary screen, stem cell growth factor project, biochemical, small-molecule microarray, fluorescence 635/667 (AID 1067); settings: higher = more signal;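 also: measures binding of biotinylated aFGF2 protein to printed compounds on slides; z-score merges feature fluorescence and signal-to-noise across triplicate slides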
[4] = binders of probe aFGF10 on microarray, primary screen, stem cell growth factor project, biochemical, small-molecule microarray, fluorescence 635/667 (AID 1071); settings: higher = more signal;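 also: score merges 667 nm spot intensity and signal to noise from triplicate slides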
[5] = biological target: Neurogenic locus notch homolog protein 2 (Homo sapiens) (UniProt Q04721); test: Notch2 binders on small-molecule microarrays, primary screen, biochemical, small-molecule microarray, 635 nm fluorescence, stem cell growth factors (AID 1073); settings: Notch2 binding, higher = more signal
Chain of Neurogenic locus notch homolog protein 2 (Homo sapiens) (Q04721 whole entry, looked up, canonical isoform): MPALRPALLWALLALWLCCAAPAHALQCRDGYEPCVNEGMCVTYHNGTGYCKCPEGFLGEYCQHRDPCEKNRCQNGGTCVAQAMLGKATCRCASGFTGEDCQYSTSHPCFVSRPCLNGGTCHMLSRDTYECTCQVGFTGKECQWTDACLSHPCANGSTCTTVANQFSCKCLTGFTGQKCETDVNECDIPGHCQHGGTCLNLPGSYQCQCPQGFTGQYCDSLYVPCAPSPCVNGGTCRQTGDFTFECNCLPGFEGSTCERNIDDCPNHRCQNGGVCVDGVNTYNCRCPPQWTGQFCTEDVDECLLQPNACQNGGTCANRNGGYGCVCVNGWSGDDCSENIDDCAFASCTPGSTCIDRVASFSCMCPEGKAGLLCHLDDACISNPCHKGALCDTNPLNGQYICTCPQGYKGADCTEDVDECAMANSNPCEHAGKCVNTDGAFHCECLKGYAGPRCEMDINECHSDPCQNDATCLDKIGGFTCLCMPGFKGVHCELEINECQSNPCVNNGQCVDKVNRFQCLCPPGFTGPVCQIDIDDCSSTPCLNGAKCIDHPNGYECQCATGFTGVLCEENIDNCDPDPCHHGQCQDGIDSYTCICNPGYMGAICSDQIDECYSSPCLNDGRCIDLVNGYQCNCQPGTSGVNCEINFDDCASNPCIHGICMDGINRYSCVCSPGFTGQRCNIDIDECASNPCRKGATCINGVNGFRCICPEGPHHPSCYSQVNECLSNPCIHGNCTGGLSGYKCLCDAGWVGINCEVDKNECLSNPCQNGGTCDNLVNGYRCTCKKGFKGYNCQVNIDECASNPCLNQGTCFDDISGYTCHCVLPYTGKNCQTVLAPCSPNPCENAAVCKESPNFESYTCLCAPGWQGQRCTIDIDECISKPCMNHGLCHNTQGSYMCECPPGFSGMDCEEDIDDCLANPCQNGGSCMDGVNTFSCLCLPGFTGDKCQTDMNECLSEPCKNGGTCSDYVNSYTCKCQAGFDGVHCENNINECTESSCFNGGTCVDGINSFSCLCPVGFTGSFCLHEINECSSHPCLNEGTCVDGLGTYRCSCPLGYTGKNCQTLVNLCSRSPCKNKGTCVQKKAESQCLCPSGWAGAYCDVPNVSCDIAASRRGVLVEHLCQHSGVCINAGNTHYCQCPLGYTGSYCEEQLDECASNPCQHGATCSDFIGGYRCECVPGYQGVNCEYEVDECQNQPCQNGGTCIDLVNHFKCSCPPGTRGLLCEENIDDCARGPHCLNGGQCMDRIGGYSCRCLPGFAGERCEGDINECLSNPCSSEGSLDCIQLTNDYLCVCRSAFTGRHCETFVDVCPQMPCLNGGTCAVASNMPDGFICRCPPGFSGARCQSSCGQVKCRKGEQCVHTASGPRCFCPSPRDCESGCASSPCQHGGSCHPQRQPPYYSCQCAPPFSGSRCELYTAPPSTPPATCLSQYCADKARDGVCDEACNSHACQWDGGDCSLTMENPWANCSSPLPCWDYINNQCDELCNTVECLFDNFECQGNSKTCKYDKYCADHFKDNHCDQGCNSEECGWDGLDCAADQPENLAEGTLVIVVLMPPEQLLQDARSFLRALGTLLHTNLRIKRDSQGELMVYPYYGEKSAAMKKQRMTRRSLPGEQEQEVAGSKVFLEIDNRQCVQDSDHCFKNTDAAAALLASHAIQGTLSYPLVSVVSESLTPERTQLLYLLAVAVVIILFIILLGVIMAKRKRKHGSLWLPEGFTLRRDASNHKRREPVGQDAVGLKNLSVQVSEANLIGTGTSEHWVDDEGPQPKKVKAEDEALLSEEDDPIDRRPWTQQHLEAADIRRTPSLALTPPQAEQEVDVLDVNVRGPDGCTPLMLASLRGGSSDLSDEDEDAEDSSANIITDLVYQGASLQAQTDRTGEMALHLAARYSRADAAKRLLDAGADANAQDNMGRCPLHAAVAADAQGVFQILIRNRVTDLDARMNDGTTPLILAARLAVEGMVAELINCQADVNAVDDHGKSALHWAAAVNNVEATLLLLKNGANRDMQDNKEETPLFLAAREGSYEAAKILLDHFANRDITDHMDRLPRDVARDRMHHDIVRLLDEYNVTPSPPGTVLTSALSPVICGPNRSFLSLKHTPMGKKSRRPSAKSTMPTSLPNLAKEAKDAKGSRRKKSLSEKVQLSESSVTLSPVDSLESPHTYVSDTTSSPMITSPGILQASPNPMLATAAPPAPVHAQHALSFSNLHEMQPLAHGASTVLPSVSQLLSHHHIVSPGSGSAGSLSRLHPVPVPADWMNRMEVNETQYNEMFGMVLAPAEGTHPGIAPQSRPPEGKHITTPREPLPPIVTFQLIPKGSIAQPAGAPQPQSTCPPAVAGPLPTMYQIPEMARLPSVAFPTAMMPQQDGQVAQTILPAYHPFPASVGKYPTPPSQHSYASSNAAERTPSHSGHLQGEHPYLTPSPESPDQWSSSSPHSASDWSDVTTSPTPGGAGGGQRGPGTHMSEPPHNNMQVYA

[6] = biological target: Pro-neuregulin-1, membrane-bound isoform (Homo sapiens) (UniProt Q02297); test: NRG1 binders on small-molecule microarrays, primary screen, psychiatric disease protein project, biochemical, small-molecule microarray, fluorescence 635/667 (AID 1075); settings: NRG1 binding, 635 nm fluorescence, higher = more signal;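 also: score combines 667 nm spot fluorescence with signal to noise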
Chain of Pro-neuregulin-1, membrane-bound isoform (Homo sapiens) (Q02297 whole entry, looked up, the tested form may be a part, canonical isoform): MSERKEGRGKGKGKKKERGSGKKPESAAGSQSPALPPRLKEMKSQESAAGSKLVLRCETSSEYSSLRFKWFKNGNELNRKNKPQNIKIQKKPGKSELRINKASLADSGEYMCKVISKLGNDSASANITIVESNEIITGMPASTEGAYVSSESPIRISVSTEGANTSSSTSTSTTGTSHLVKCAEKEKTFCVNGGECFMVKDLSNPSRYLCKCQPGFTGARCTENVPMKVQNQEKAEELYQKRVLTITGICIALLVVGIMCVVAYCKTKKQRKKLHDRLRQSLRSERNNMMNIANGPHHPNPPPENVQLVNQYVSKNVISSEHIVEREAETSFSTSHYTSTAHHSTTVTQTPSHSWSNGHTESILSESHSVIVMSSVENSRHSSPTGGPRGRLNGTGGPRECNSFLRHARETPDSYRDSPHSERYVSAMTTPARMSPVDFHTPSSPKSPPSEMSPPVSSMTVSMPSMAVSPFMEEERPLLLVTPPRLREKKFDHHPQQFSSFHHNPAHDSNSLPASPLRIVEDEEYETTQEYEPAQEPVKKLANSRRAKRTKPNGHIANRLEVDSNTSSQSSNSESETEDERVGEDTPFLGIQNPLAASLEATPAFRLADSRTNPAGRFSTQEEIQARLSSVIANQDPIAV

[7] = system: Neuregulin-1 EGF-like domain; test: binders of neuregulin-1 EGF-like domain, primary screen, biochemical, small-molecule microarray, 635 nm fluorescence (AID 1081); settings: small-molecule microarray binding, higher = more signal;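 also: binding of the protein to compounds printed on small-molecule microarray slides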
[8] = FRG1 promoter luciferase signal modulators, primary screen, FRG1 inhibition for FSHD, cell-based, C2C12 myotubes, firefly/Renilla luciferase, luminescence (AID 1084); settings: higher = more signal, called active from +8 up or from −8 down
[9] = binders of probe aFST on microarray, primary screen, stem cell growth factor project, biochemical, small-molecule microarray, fluorescence 635/667 (AID 1086); settings: higher = more signal;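 also: score merges 667 nm fluorescence with signal-to-noise of each printed compound spot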
[10] = binders of probe aHhip on microarray, primary screen, stem cell growth factor project, biochemical, small-molecule microarray, fluorescence 635/667 (AID 1087); settings: higher = more signal;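 also: score merges spot fluorescence at 667nm with spot signal to noise ratio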
[11] = system: PRMT1 (protein arginine N-methyltransferase 1); test: PRMT1 binders on small-molecule microarrays, primary screen, biochemical, small-molecule microarray, 635 nm fluorescence (AID 1088); settings: small-molecule microarray binding, higher = more signal;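 also: binding of Prmt1 protein to compounds spotted on small-molecule microarray slides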
[12] = yeast growth modulation, basal conditions, primary screen, YJM789 clinical isolate, OD600, 24 h (AID 1089);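 also: growth of clinical yeast isolate S. cerevisiae YJM 789 seeded 1000 cells per well; test concentration not given here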; settings: S. cerevisiae YJM789 growth, higher = more signal, called active from +8 up or from −8 down
[13] = fission yeast growth modulation, primary screen, strain 972, OD600, 24 h, no modulator (AID 1090);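 also: basal condition with compound alone and no growth modifier present; test concentration not given here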; settings: S. pombe 972 growth, higher = more signal, called active from +8 up or from −8 down
[14] = S. cerevisiae growth modulation with rapamycin, primary screen, strain BY4716, OD600, 96 h (AID 1091); settings: higher = more signal, called active from +8 up or from −8 down; also: test concentration not given here
[15] = biological target: Torsin-1A-interacting protein 2 (Homo sapiens) (UniProt Q8NFQ8); test: LULL1 binders on small-molecule microarray, primary screen, cell lysate, human LULL1 lysate, 635/667 nm fluorescence (AID 1092); settings: hLULL1 lysate binding, 635 nm fluorescence, higher = more signal;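 also: probe is lysate of COS7 cells overexpressing human LULL1; score merges per-feature 667 nm fluorescence with signal-to-noise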
Chain of Torsin-1A-interacting protein 2 (Homo sapiens) (Q8NFQ8 whole entry, looked up): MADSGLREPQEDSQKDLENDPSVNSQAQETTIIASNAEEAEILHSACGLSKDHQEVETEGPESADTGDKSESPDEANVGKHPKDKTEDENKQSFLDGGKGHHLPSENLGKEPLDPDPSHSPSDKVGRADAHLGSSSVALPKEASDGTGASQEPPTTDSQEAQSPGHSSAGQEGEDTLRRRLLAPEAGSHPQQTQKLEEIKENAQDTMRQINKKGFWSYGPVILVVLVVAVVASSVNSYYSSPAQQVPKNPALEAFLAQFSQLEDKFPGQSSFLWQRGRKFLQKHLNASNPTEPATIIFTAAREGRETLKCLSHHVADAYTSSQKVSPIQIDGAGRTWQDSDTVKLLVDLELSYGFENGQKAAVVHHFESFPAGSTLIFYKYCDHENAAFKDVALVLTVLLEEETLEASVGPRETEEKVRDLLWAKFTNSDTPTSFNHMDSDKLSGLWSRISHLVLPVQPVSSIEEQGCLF

[16] = E. coli growth modulation, two-sided OD650, primary screen, E. coli filamentation project, strain DRC41, 24 h (AID 1093); settings: OD650, 24 h, higher = more signal, called active from +8 up or from −8 down;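 also: MC1000 strain lacking acrAB efflux and sulA so SOS filamentation is blocked; test concentration not given here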
[17] = small-molecule microarray binders of probe aLefty2, primary screen, biochemical, biotinylated probe, 635/667 nm fluorescence (AID 1094); settings: higher = more signal;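 also: score merges spot fluorescence near 667 nm with spot signal-to-noise ratio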
[18] = system: Noggin (protein binding on small-molecule microarray); test: Noggin binders on small-molecule microarray, primary screen, biochemical, 635/667 nm fluorescence (AID 1095); settings: 635 nm fluorescence, higher = more signal;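 also: score merges 667 nm feature fluorescence with signal to noise over triplicate slides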
[19] = biological target: Neurogenic locus notch homolog protein 3 (Homo sapiens) (UniProt Q9UM47); test: NOTCH3 binders on small-molecule microarray, primary screen, biochemical, 635/667 nm fluorescence (AID 1096); settings: NOTCH3 binding, 635 nm fluorescence, higher = more signal
[20] = small-molecule microarray binders of probe aEGFR, primary screen, biochemical, biotinylated probe, 635/667 nm fluorescence (AID 1097); settings: higher = more signal;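 also: probe is a biotinylated anti-EGFR antibody binding compounds printed on slides; score combines fluorescence near 667 nm and signal to noise of each spot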

Row | Compound | composite z-score [1] | composite z-score [2] | composite z-score [3] | composite z-score [4] | composite z-score [5] | composite z-score [6] | composite z-score [7] | z-score [8] | composite z-score [9] | composite z-score [10] | composite z-score [11] | z-score [12] | z-score [13] | z-score [14] | composite z-score [15] | z-score [16] | composite z-score [17] | composite z-score [18] | composite z-score [19] | composite z-score [20]
1 | COCCCNC(=O)[C@]1(Cc2ccccc2CN=[N+]=[N-])N=C(c2ccc(OCCCO)cc2)O[C@@H]1c1ccccc1CN=[N+]=[N-] | 0.726 | 0.686 | 0.256 | 1.03 | 1.25 | 1.84 | 1.15 | -1.35 (inactive) | 1.23 | 0.537 | 1.51 | -0.353 (inactive) | 1.34 (inactive) | 31.6 (active) | 3.17 | 0.378 (inactive) | 0.419 | 0.342 | 0.697 | 0.332
2 | COCCCNC(=O)[C@@]1(Cc2ccccc2)COC(c2ccc(OCCCO)cc2)=N1 | 0.0674 | -0.321 | -0.0745 | 0.821 | 0.694 | 1.77 | 0.99 | -1.02 (inactive) | 0.696 | -0.135 | 1.49 | -1.29 (inactive) | -1.98 (inactive) | -1.27 (inactive) | 3.55 | 1.47 (inactive) | 0.0634 | -0.233 | 0.117 | -0.0828
3 | COC(=O)C(CC#Cc1ccc2c(c1)[C@]1(C(=O)N2)[C@H](C(=O)N2CCc3cc(OC)c(OC)cc3C2)[C@H]2C(=O)O[C@H](c3ccccc3)[C@H](c3ccccc3)N2[C@@H]1c1ccc(OCCO)cc1)C(=O)OC | -0.295 | 1.53 | -0.145 | 0.945 | 1.54 | 1.75 | 1.31 | 0.732 (inactive) | 0.672 | 0.0373 | 1.55 | 3.22 (inactive) | 1.63 (inactive) | 5.29 (inactive) | 2.82 | 0.37 (inactive) | 0.128 | 1.3 | 1.07 | 0.174
4 | COc1ccc([Si](C)(C)[C@@H]2[C@@H](CCO)O[C@]3(C(=O)N(Cc4ccccc4)c4ccc(N5CCCCC5=O)cc43)[C@H]2C)cc1 | -0.389 | 0.942 | 0.0026 | 0.711 | 1.06 | 0.965 | 1.15 | -4.38 (inactive) | 0.566 | -0.0645 | 1.56 | 3.43 (inactive) | -0.536 (inactive) | 4.86 (inactive) | 2.06 | 2.63 (inactive) | -0.0151 | 0.901 | 1.11 | -0.0828
5 | COC(=O)C(CC#Cc1ccc2c(c1)[C@]1(C(=O)N2)[C@H](C(=O)N2CCc3cc(OC)c(OC)cc3C2)[C@H]2C(=O)O[C@H](c3ccccc3)[C@H](c3ccccc3)N2[C@@H]1c1ccc(O)cc1)C(=O)OC | 0.145 | 0.305 | 0.0276 | 0.734 | 1.32 | 1.69 | 1.35 | 1.77 (inactive) | 0.288 | 0.644 | 1.48 | 2.78 (inactive) | 0.355 (inactive) | 2.62 (inactive) | 2.83 | 2.04 (inactive) | 0.157 | 1.88 | 1.09 | 0.404
6 | CCCC=C(CCC)[C@@H](NS(=O)(=O)c1ccccc1)c1ccc(C(F)(F)F)cc1 | -0.201 | 0.322 | 0.174 | 0.96 | 1.55 | 1.52 | 1.13 | -2.28 (inactive) | 1.05 | 0.28 | 1.39 | 0.3 (inactive) | 1.39 (inactive) | 12.1 (active) | 3.47 | -0.644 (inactive) | 0.413 | 0.554 | 1.08 | 0.132
7 | O=C1NC(=O)C2C1C=CC(C(O)c1ccc3c(c1)OCO3)N2Nc1ccc(Cl)cc1Cl (stereo not given) | 0.358 | -0.173 | -0.0274 | 0.218 | 1.22 | 1.73 | 0.543 | 1.28 (inactive) | 0.176 | -0.291 | 0.0405 | -3.53 (inactive) | -0.462 (inactive) | 0.142 (inactive) | 2.94 | -1.14 (inactive) | 0.15 | 0.132 | 0.361 | -0.108
8 | COc1ccc([Si](C)(C)[C@@H]2[C@@H](CC(=O)N(CCO)Cc3ccccc3)O[C@]3(C(=O)N(Cc4ccc(N5CCOC5=O)cc4)c4ccccc43)[C@H]2C)cc1 | 0.149 | 0.181 | -0.093 | 0.222 | 0.294 | 0.567 | 1.1 | -0.153 (inactive) | 0.389 | 0.113 | 1.44 | -0.677 (inactive) | 0.303 (inactive) | 2.92 (inactive) | 2.13 | -0.249 (inactive) | -0.0887 | 0.806 | 0.643 | -0.0343
9 | O=C1C2C=CC(C(O)c3ccc(Br)cc3)N(Nc3ccccc3)C2C(=O)N1c1ccccc1 (stereo not given) | 0.385 | 0.227 | 0.191 | 0.82 | 1.41 | 1.86 | 1.09 | -2.33 (inactive) | -0.194 | -0.0645 | 0.826 | 0.379 (inactive) | 0.443 (inactive) | 0.84 (inactive) | 2.12 | -1.59 (inactive) | 0.228 | -0.325 | 1.12 | -0.0123
10 | NCCCCCCNC(=O)[C@H]1C[C@H]2C(=O)N3CCC[C@H]3C(=O)N2[C@H]1c1ccc(O)cc1 | 0.185 | 0.533 | -0.029 | 0.176 | -0.45 | 1.23 | 1.22 | -0.415 (inactive) | 0.0744 | -0.184 | 1.29 | -0.777 (inactive) | -1.25 (inactive) | -0.28 (inactive) | 0.991 | 0.181 (inactive) | -0.179 | 1.41 | 0.419 | 0.0053
